# Positions count from the first letter of the chain named.
# Experiments:
# Experiment in all cases: HT-SELEX; high values mean tight binding
# Conditions in all cases: protein: recombinant; vector His6-GST; dsDNA, one strand shown
# SALL4 ZFC4 WT (HT-SELEX) = target: T1, SALL4 ZFC4 WT (HT-SELEX) (Mus musculus, UniProt Q8BX22 870-940)
# T1 sequence: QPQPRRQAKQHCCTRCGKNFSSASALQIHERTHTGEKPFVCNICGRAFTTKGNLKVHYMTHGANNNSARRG
# Method in brief: (§1)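 Binding signal is expressed as fold change in each canonical k-mer's read fraction over the initial random library. To obtain it, 1 µg of purified recombinant mouse SALL4 zinc finger cluster 4 (residues 870–940) was incubated for 10 min at room temperature with library DNA (1.5 µg first cycle, 200 ng later cycles) in 100 µl of 10 mM Tris–HCl pH 7.5, 50 mM NaCl, poly(dI-dC) and DTT. Ni2+ bead-captured complexes went through washing, PCR amplification and reselection for up to 6 cycles, in triplicate, before MiSeq sequencing and scanning for 6-mers.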
# [1] = target: T2, SALL4 ZFC4 R900W (HT-SELEX) (Mus musculus, UniProt Q8BX22 870-940, R900W)
# T2 sequence: T1 sequence with R31W
# Method in brief: as §1
# [2] = target: T3, SALL4 ZFC4 G921D (HT-SELEX) (Mus musculus, UniProt Q8BX22 870-940, G921D)
# T3 sequence: T1 sequence with G52D
# Method in brief: as §1
Sequence,binding signal (SALL4 ZFC4 WT (HT-SELEX)) [fold-change vs cycle 0],binding signal [1] [fold-change vs cycle 0],binding signal [2] [fold-change vs cycle 0]
AAAGTC,1.1 ± 0.0483,1.25 ± 0.0636,1.24 ± 0.0652
GAGAGC,0.363 ± 0.00861,0.422 ± 0.0138,0.588 ± 0.0466
GGCTAC,0.316 ± 0.0371,0.356 ± 0.0124,0.493 ± 0.0659
AGATAA,2.16 ± 0.129,2.17 ± 0.195,1.87 ± 0.206
CAGTAA,1.35 ± 0.0452,1.48 ± 0.063,1.37 ± 0.109
AAATTG,1.6 ± 0.125,1.53 ± 0.0609,1.48 ± 0.0586
ACTTAC,1.44 ± 0.0822,1.6 ± 0.106,1.47 ± 0.146
AAGAAC,1.29 ± 0.0399,1.49 ± 0.0657,1.38 ± 0.123
AACTGT,1.31 ± 0.0453,1.39 ± 0.0174,1.34 ± 0.0563
AGTTAC,1.44 ± 0.0411,1.56 ± 0.0396,1.49 ± 0.117
TCATAA,3.28 ± 0.256,2.06 ± 0.0751,1.84 ± 0.154
CAAGTC,0.742 ± 0.0124,0.878 ± 0.025,0.942 ± 0.0196
ACAAGA,1.29 ± 0.0493,1.52 ± 0.0767,1.39 ± 0.105
TCCGAA,0.618 ± 0.0382,0.692 ± 0.0361,0.791 ± 0.046
AAGCAC,0.582 ± 0.0244,0.678 ± 0.0144,0.796 ± 0.0229
TCCAAA,1.1 ± 0.0395,1.19 ± 0.0233,1.17 ± 0.00926
GAAGAC,0.8159 ± 0.00405,0.962 ± 0.00987,0.993 ± 0.0221
CAAAGA,1.18 ± 0.0383,1.34 ± 0.0673,1.28 ± 0.0399
ATCGAG,0.776 ± 0.0249,0.873 ± 0.0248,0.967 ± 0.0375
TACGCA,0.51 ± 0.0296,0.54 ± 0.0242,0.668 ± 0.0555
ATATAT,5.74 ± 0.718,2.51 ± 0.217,2.2 ± 0.291
AATGAT,2.25 ± 0.203,2.15 ± 0.135,1.94 ± 0.238
